Screening results: PubChem, National Center for Advancing Translational Sciences (NCATS)
Sampled rows, rich in hits. Any-hit rate of the full collection: about 7.3%.
SMN2 splice enh: SMN2 splice variant enhancement | Potency, µM (highest dose often 46.1 µM), for inactives: at the highest dose activity change, positive = activation, most hits filed as activators | HEK293 SMN2-luciferase splicing reporter, luminescence, 30-36 h | hit rate 2.8% among 210,000; also: % of control where 0% means no effect; nearly all actives have a fitted effect of over 55% in size
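HEK293 cells carry an SMN2 minigene-luciferase reporter in which exon 7 inclusion puts luciferase in frame. Cells were seeded at 2000 cells/well, attached for 10-12 hours, then exposed to compounds for 30-36 hours at 37C before ONE-Glo luminescence.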
ELG1 genotox: induces genotoxicity in HEK293T cells with luciferase-tagged ELG1 | HEK293T ELG1-luciferase reporter, luminescence, 16 h | Potency, µM (doses to about 46 µM), inactives show at the top dose activity change, positive = activation, actives largely listed as activators | hit rate 1.3% among 330,000 | AID 504466; also: % of control where 0% means no effect; nearly all actives have a fitted effect of over 60% in size
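After overnight (16 hr) compound treatment at 37 °C, ELG1-luciferase HEK293T cells were lysed with ONE-Glo; luminescence quantified 30 min later at room temperature.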
FLuc modulator: counter-screen for miR-21 project: firefly luciferase inhibitors or activators. purified FLuc, Km substrates, luminescence inhibition. Potency, µM (highest dose often 57.5 µM), inactives show at the top dose activity change, negative = inhibition, actives largely listed as inhibitors. hit rate 6.9% among 360,000;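 also: plate controls were vehicle for no effect and reference inhibitor for full effect; nearly all actives have a fitted effect of over 55% in size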
Target sequence (P08659 whole entry, looked up): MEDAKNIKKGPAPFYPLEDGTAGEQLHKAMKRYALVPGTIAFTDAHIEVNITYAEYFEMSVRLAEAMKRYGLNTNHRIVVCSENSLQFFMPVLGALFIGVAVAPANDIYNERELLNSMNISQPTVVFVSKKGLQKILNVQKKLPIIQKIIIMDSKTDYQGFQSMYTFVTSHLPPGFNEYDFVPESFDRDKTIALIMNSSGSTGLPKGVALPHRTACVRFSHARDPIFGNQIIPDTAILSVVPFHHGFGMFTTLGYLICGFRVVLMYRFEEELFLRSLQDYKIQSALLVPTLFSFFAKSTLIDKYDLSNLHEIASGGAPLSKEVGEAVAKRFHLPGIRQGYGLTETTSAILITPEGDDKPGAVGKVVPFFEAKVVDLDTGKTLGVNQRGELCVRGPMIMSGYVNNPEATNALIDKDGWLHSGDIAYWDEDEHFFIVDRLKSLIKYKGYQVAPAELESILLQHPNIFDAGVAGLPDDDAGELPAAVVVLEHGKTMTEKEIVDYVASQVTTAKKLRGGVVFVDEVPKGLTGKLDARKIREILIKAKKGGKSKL
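Purified P. pyralis luciferase (10nM final) with 10uM D-luciferin and 10uM ATP (Km levels) in 50mM Tris acetate pH 7.5, 10mM Mg acetate, 0.01% Tween-20, 0.05% BSA; qHTS 6-point titration, ~60 µM downward; luminescence read.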
Rab9 promoter act: activates the Rab9 promoter. hit rate 2.8% among 320,000. Potency, µM (titrated, usually from 9.22 µM), inactives show top-dose activation, negative = inhibition, most hits filed as activators. Huh7 Rab9 promoter-luciferase reporter, luminescence, 24 h; also: % of control where 0% means no effect; nearly all actives have a fitted effect of over 60% in size
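Luminescence read-out: Huh7 cells stably expressing Rab9-luciferase, treated 24 h with compound at 37 °C, then lysed with luciferase reagent for 10 min at ambient before reading.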
KinaseGlo FLuc: blocks Kinase-Glo luciferase, a counter-screen artifact; Q27757; Kinase-Glo luciferase, ATP luminescence, 8 min; Potency, µM (doses to about 38.3 µM), for the others: top-dose activity change, negative = inhibition, usual class: inhibitors; hit rate 0.28% among 200,000; AID 1379; also: % is scaled to controls: 0 for no effect and ±100 for the full control effect; nearly all actives have a fitted effect of over 60% in size
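Substrate mix (final 50 mM imidazole pH 7.2, 50 mM KCl, 7 mM MgCl2, 10 uM ATP, 0.01% Tween 20, 0.05% BSA) plus pin-tool compound, then Kinase-Glo detection mix; 8 min ambient, luminescence read.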
NPC1 prom act: activators of NPC1 promoter; hit rate 2.4% among 320,000; Huh7 NPC1 promoter luciferase reporter, 24 h; Potency, µM (highest dose often 9.22 µM), for inactives: top-dose activation, actives largely listed as activators; also: % of control where 0% means no effect; nearly all actives have a fitted effect of over 60% in size
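Luminescence read-out of NPC1 promoter-driven luciferase in stably transfected Huh7 cells; compounds delivered in DMSO and left 24 h at 37C, 5% CO2, qHTS titration format.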
* = called active by the depositor; ? = inconclusive; nt = not tested or not shown; ! = a repeat was not active. Calls follow the shape of the dose curve; as a rule, active = well fitted curve in the direction sought with a large enough effect; inconclusive = small, poorly fitted or top-dose-only effect, or another doubt; inactive = no such curve, though single readings can be large; an effect the other way counts as inactive or inconclusive. Potency is read from the fitted curve at half-maximal effect.

SMILES	SMN2 splice enh	ELG1 genotox	FLuc modulator	Rab9 promoter act	KinaseGlo FLuc	NPC1 prom act
Cc1c(NC(=O)Cc2ccc(Cl)cc2)cccc1-c1nc2cccnc2s1	nt	nt	-7.2%	nt	nt	nt
Cc1ccccc1CNC(=O)Nc1cccs1	14.9%	8.1%	21.3µM*	25.3%	-4.7%	29.0%
O=C(Nc1ccc2c(c1)OCCO2)c1cccs1	6.31µM*	16.4µM*	5.36µM*	1.58µM*	?	2.82µM*
COc1ccc(-c2cc(C(=O)Nc3cc(C)nn3-c3ccccc3)no2)cc1	14.6%	2.4%	13.5µM*	-4.7%	0.3%	-5.1%
O=C(Nc1ccccc1)N1CCN(C(=O)c2nsc3ccccc23)CC1	nt	nt	-6.2%	nt	nt	nt
CCCOc1ccc(C2c3c(-c4ccccc4O)n[nH]c3C(=O)N2Cc2ccncc2)cc1OCC (stereo unspecified)	15.4%	nt	-1.3%	nt	nt	nt
Cc1ccc2nc(NC(=O)C3CCCN(S(=O)(=O)c4cccnc4)C3)sc2c1 (stereo unspecified)	-26.9%	-0.8%	-9.2%	0.4%	0.8%	-1.4%
Cc1cc(C(=O)COc2cccnc2[N+](=O)[O-])c(C)n1-c1ccccc1F	nt	5.0%	6.01µM*	12.1%	nt	22.9%
CCCCN(Cc1cc2ccccc2[nH]c1=O)C(=O)c1cccc(Cl)c1	-2.7%	nt	3.6%	nt	nt	nt
CCN(CC)CCCn1c(-c2ccccc2)nc2c(N3CCOCC3)nc(C)nc21	-7.7%	nt	nt	nt	-4.0%	nt
COc1ccccc1N1CCN(c2nc3ccccc3n3cnnc23)CC1	-4.4%	nt	-18.5%	nt	nt	nt
COc1ccccc1Nc1c2c(nc3ccc(NC(=O)c4ccc(N(C)C)cc4)cc13)CCCC2	-44.7%	nt	-0.3%	nt	nt	nt
CC(=O)c1cc(-c2ccc(F)cc2)n(CC(=O)NC2CCCCCC2)c1C	nt	nt	-1.2%	nt	nt	nt
O=C(Nc1ccc2nc[nH]c2c1)c1ccco1	8.0%	?	19µM*	?	-23.6%	19.0%
COc1ccc(C(=O)Nc2ccc(C)cn2)c(OC)c1	nt	0.092µM*	0.19µM*	0.355µM*	?	?
COC1CCN(C(=O)C2CCC(=O)N(C3CCCCCC3)C2)CC1 (stereo unspecified)	nt	?	16.9µM*	?	nt	?
CCOc1ccc2nc(NC(=O)CCn3cccc3)sc2c1	11.7%	1.2%	?	20.3%	-2.0%	14.8%
C=CCOc1ccc(/C=C/C(C)=N\O)cc1	nt	?	6.75µM*	2.82µM*	nt	2.82µM*
Cc1ccc(-c2cc(C(=O)Nc3ccncc3)c3ccccc3n2)cc1	nt	0.4%	10.7µM*	0.1%	nt	-2.6%
Cc1ccccc1Cn1ccc(NC(=O)c2nn3cccnc3c2Cl)n1	-10.3%	5.1%	16.9µM*	26.9%	1.0%	11.6%
Cc1ccc2nc(NC(=O)CCNS(=O)(=O)c3cccs3)sc2c1	-0.8%	-3.6%	12µM*	22.0%	2.0%	16.8%
Cc1ccc(NC(=O)Nc2ncccc2C)cc1	10µM*	28.4%	7.57µM*	2µM*	-5.9%	2.82µM*
COc1ccc(NC(=O)CSc2nc3nc(C)c(Cc4ccccc4Cl)c(C)n3n2)cc1OC	nt	nt	-12.8%	nt	nt	nt
CCN(C(=O)CSc1nc(-c2ccccc2)no1)c1cccc(C)c1	-8.0%	nt	-2.4%	nt	nt	nt
COCCNC(=O)Cc1c(C)c2c(cc(C)c3c(C)coc32)oc1=O	nt	2.4%	?	-9.8%	nt	0.6%
SMILES	SMN2 splice enh	ELG1 genotox	FLuc modulator	Rab9 promoter act	KinaseGlo FLuc	NPC1 prom act
COc1ccc(N2CCN(C(=O)c3cc4c(C)nc5ccccc5c4o3)CC2)cc1	nt	-5.6%	-0.9%	-3.3%	nt	-3.9%
Cc1ccc(OCc2ccc(-c3nc(C#N)c(NCc4cccnc4)o3)o2)cc1	nt	nt	-15.6%	nt	nt	nt
CCc1cccc(C)c1NC(=O)Cn1c(=O)cc(C(F)(F)F)c2c(C)nn(C)c21	nt	nt	-2.6%	nt	nt	nt
Cc1cccc(Cn2c(SCc3ccc(C(=O)NCCc4ccccc4)cc3)nc3cccnc32)c1	nt	nt	-14.1%	nt	nt	nt
CCOC(=O)N1CCc2c(sc(NCc3sccc3C)c2C(=O)Nc2ccc(OC)cc2OC)C1	nt	nt	10.7µM*	nt	nt	nt
CCOC(=O)c1c(C)c(C(=O)NCCc2ccccc2)c(C)n1C	15.8µM*	?	?	3.55µM*	0.9%	?
CCCN(CCC)C(=O)Cn1c(SCc2cccc(F)c2)nc2cccnc21	nt	nt	-7.9%	nt	nt	nt
COc1ccc(C(=O)Nc2cccc(-c3cn4ccsc4n3)c2)cc1OC	nt	nt	3.38µM*	nt	nt	nt
O=C(Nc1ccc2nc(-c3cccnc3)[nH]c2c1)C12CC3CC(CC(C3)C1)C2	13.0%	2.9%	10.7µM*	2.3%	-1.2%	13.7%
Cc1cc(C(=O)NC2Cc3ccccc3C2)c(C)o1	nt	?	21.3µM*	3.16µM*	nt	2.51µM*
Cc1ccc2nc(NC(=O)CCNS(=O)(=O)c3ccc(Br)s3)sc2c1	-11.0%	-3.7%	19µM*	4.0%	-1.9%	1.2%
COc1ccc(NC(=O)c2cc3ccccc3cc2OC)cc1OC	nt	1.5%	26.9µM*	13.4%	nt	-1.7%
O=C(COC(=O)c1ccc(Br)cc1)Nc1cccnc1Cl	nt	4.4%	-3.3%	-3.6%	nt	-1.4%
CC1CCCCN1C(=O)c1cc(-c2ccc3c(c2)OCO3)on1 (stereo unspecified)	nt	11.6µM*	3.79µM*	0.891µM*	nt	0.631µM*
CC[C@]12CCCN3CCc4c(n(c5ccccc45)[C@@](O)(C(=O)OC)C1)[C@@H]32	nt	16.4µM*	-19.4%	17.5%	nt	5.0%
Cc1csc(NC(=O)c2ccncc2)n1	nt	0.6%	?	7.8%	nt	-0.7%
O=C(NCCC1=CCCCC1)NC12CC3CC(CC(C3)C1)C2	-12.3%	?	3.38µM*	0.891µM*	1.4%	0.631µM*
Cc1cc(C(=O)N/N=C/c2ccc([N+](=O)[O-])cc2)c(C)o1	3.4%	7.4%	26.9µM*	11.1%	-19.0%	10.8%
Cn1cnc2cc(OC(=O)c3ccccc3)ccc21	19.6%	3.6%	19µM*	-6.7%	-3.1%	-1.9%
O=C(Nc1nnc(N2CCCCCC2)s1)Nc1ccccc1C(F)(F)F	18.4%	nt	?	nt	nt	nt
N#CC1=C(N)NC(SCc2ccccc2)=C(C#N)C12CCCCC2	-22.6%	-6.4%	-2.5%	6.9%	4.5%	-1.9%
CSc1ncc2c(n1)-c1ccccc1N(Cc1ccccc1)S2(=O)=O	nt	nt	-17.2%	nt	nt	nt
O=C(CCCn1c(=O)c2ccccc2n(Cc2cccc(Cl)c2)c1=O)NCCc1ccc(Cl)cc1	-3.5%	nt	-8.7%	nt	nt	nt
COC(=O)c1ccc(C23CC2(C(NP(=O)(c2ccccc2)c2ccccc2)c2ccccc2)C3)cc1 (stereo unspecified)	3.3%	nt	nt	nt	-7.5%	nt
C/C(=N\OCc1nc2ccccc2c(=O)n1/N=C/c1cc(C)cc([N+](=O)[O-])c1O)c1ccccc1	nt	?	26.9µM*	-4.9%	nt	13.1%
COc1ccc(-c2cc(C(=O)N3CCN(c4ccccc4O)CC3)c3ccccc3n2)cc1OC	nt	-18.5%	9.53µM*	-1.7%	nt	21.0%
